USP2a block: blocks human ubiquitin-specific protease USP2a; O75604; USP2 core, Ub-CHOP2 coupled fluorogenic reporter, 485/531; Potency, µM (doses to about 38.3 µM), most hits filed as inhibitors; hit rate 0.01% among 330,000; AID 463254
Target sequence (O75604 whole entry, looked up): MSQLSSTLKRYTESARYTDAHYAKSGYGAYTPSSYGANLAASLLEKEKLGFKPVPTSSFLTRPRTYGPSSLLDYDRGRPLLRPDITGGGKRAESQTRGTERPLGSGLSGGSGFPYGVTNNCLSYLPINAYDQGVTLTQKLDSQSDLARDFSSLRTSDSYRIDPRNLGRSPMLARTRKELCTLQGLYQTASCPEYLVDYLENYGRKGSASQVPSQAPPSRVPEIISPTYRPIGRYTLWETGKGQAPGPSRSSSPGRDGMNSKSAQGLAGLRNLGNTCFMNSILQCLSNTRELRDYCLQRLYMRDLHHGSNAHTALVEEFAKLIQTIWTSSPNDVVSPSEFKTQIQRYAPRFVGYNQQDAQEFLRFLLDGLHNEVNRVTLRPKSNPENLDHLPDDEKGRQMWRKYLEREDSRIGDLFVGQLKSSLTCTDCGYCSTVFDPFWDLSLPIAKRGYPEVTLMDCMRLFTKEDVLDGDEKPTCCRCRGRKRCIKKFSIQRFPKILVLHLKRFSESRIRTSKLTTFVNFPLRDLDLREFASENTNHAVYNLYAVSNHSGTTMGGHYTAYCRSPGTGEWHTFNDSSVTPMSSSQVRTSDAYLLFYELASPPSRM
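Cell-free coupled assay: 10nM USP2 core preincubated 30min RT with compound in Tris-HCl pH 8.0/CaCl2/CHAPS buffer, then 25nM Ub-CHOP2 and 25nM reporter substrate; fluorescence (Ex 485/Em 531) read after 60min RT, normalized to NEM inhibition, concentration-response curves fitted.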
Eya2 phos inh: inhibitors of human Eya2 phosphatase activity; O00167; recombinant Eya2, OMFP fluorescence dephosphorylation (OMFP is methylfluorescein phosphate); Potency, µM (top dose mostly 76.9 µM), actives largely listed as inhibitors; hit rate 0.006% among 330,000
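Eya2 (0.2 uM) preincubated 10 min at ambient with compound, then OMFP substrate added at 50 uM; 10 min reaction in 50 mM HEPES pH 7.5, 50 mM NaCl, 5 uM MgCl2, 0.05% BSA, 1 mM DTT. Fluorescence read at Ex 485/Em 525 nm.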
GALK inhibitor: inhibitors of human galactokinase | Purified GALK, Kinase-Glo residual ATP luminescence | Potency, µM (titrated, usually from 57.5 µM), most hits filed as inhibitors | hit rate 0.007% among 270,000 | AID 1868
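Galactose (100 uM) and ATP (35 uM) were turned over by 5 nM GALK for 1 h at RT. Kinase-Glo Plus then converted the remaining ATP into a luminescent signal.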
TrxR1 substrate: rat thioredoxin reductase 1 substrate activity; Potency, µM (series often up to 114 µM); O89049; purified TrxR1 substrate turnover, NADPH consumption readout; hit rate 0.01% among 390,000; note: nearly all actives have a fitted effect of over 50% in size
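Rat TrxR1, dispensed at 90 nM, was prereduced with 400 uM NADPH (final) for 5 min at ~22 deg C, then incubated with compound 15 min before 400 uM selenite. A first-read NADPH fluorescence drop versus no-compound background flagged substrates.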
rTrxR1 inhibitor: blocks rat thioredoxin reductase 1; O89049; recombinant rTrxR1, NADPH fluorescence consumption, selenite substrate; Potency, µM (series often up to 114 µM), actives largely listed as inhibitors; hit rate 1% among 390,000; AID 588453; note: nearly all actives have a fitted effect of over 65% in size
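Rat TrxR1 (90 nM in the dispensed reagent) was pre-reduced with 400 uM NADPH for 5 min at room temperature, then incubated with compound for 15 min. After 400 uM selenite was added, NADPH fluorescence (Ex 340/Em 450 nm) was followed for 8 min.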
RGS4 inh: inhibitors of human regulator of G protein signaling 4; hit rate 0.039% among 390,000; P49798; Potency, µM (titrated, usually from 114 µM), most hits filed as inhibitors; Transcreener GDP fluorescence polarization, RGS4-accelerated GTP hydrolysis; AID 504845; note: nearly all actives have a fitted effect of over 75% in size
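MLSMR compounds (23 nl, pin-transferred) preincubated 10 min at room temperature with a 500nM (2x) first reagent, then RGS4 at 900nM (2x) plus Transcreener GDP mix added; fluorescence polarization (620/688 nm) read before and after 90 min at 30 °C.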
Of the large screens only hits and unclear results are named; the others gave an inactive call. In the library only some 1% were active in any assay of this set; here they are far more common. Calls come from the whole dose curve; as a rule, active = well fitted curve in the direction sought with a large enough effect; inconclusive = small, poorly fitted or top-dose-only effect, or another doubt; inactive = no such curve, though single readings can be large; an effect the other way counts as inactive or inconclusive.

O=c1c(C(c2ccccc2)c2c(O)nc3n(c2=O)CCCS3)c(O)nc2n1CCCS2	rTrxR1 inhibitor inconclusive
O=C1c2ccccc2-c2c1cccc2C(=O)N1CCN(C(=O)c2ccco2)CC1	rTrxR1 inhibitor 32µM
COc1cc(Nc2ccc(C)cc2)c([N+](=O)[O-])nc1[N+](=O)[O-]	rTrxR1 inhibitor 4.5µM
O=C1c2ccccc2C(=O)C1c1ccnc2ccccc12	none
O=C1OC(CN(Cc2ccccc2)Cc2ccccc2)CN1N=Cc1ccc([N+](=O)[O-])o1 (stereo not drawn)	rTrxR1 inhibitor 56µM (no result: USP2a block, Eya2 phos inh, GALK inhibitor)
N=C(N)SCc1ncccc1O	Eya2 phos inh inconclusive, rTrxR1 inhibitor 32µM
CCc1ccc(NC(=O)CSc2nnc(-c3ccccc3)n2C)cc1	none (no result: USP2a block, Eya2 phos inh, GALK inhibitor, RGS4 inh)
Cc1ccc2c(c1)c(=O)c1c3n2CCN(C(=O)CCl)C3CC1 (stereo not drawn)	rTrxR1 inhibitor 14µM
C=CS(=O)(=O)c1ccc(Oc2ccc(S(=O)(=O)C=C)cc2)cc1	rTrxR1 inhibitor 5µM, RGS4 inh inconclusive
COc1cc2nc(N3CCCN(C)CC3)nc(OC3CCN(C)CC3)c2cc1OC	none (no result: USP2a block, Eya2 phos inh, GALK inhibitor, RGS4 inh)
O=C(/C=C/c1ccco1)Nc1cccc(C(=O)Nc2ccccc2C(=O)O)c1	rTrxR1 inhibitor 11µM
COC1=C(N)C(=O)c2nc(-c3nc(C(=O)O)c(C)c(-c4ccc(OC)c(OC)c4O)c3N)ccc2C1=O	GALK inhibitor 8.9µM
CC(=O)c1ccc(OCc2cc(C(=O)N(C)Cc3ccon3)no2)cc1	none
O=C(C[n+]1ccccc1Cl)c1ccc(F)cc1	none (no result: USP2a block, Eya2 phos inh, GALK inhibitor, RGS4 inh)
N#Cc1nc(COc2ccccc2Cl)oc1NCc1ccc(F)cc1	none
Clc1nc(CN2CCCCC2)nc2sc3c(c12)CCCC3	rTrxR1 inhibitor 3.98µM
O=c1[nH]cnc2c1ncn2[C@H]1C[C@H](O)[C@@H](CO)O1	none (no result: USP2a block, Eya2 phos inh, GALK inhibitor)
Cc1c(F)cccc1Cn1cnc2c(cnn2C(C)(C)C)c1=O	none (no result: USP2a block, Eya2 phos inh, GALK inhibitor, RGS4 inh)
Fc1ccc2[nH]c3c(NCc4ccco4)ncnc3c2c1	none (no result: USP2a block, Eya2 phos inh, GALK inhibitor)
O=C1OC(c2ccccc2)=NC12CC2c1ccc(Cl)cc1 (stereo not drawn)	rTrxR1 inhibitor 7.94µM
COc1cc(C2CC(c3cccs3)=NN2C(=O)CCl)ccc1OC(F)F (stereo not drawn)	rTrxR1 inhibitor 7.9µM
CCNc1nc(C#N)nc(Nc2ccccc2)n1	none (no result: USP2a block, Eya2 phos inh, GALK inhibitor)
Cc1ccsc1C=Nc1ccc(O)cc1	TrxR1 substrate inconclusive, rTrxR1 inhibitor 56µM
O=C(Cc1cccc2ccccc12)NO	none (no result: USP2a block, Eya2 phos inh, GALK inhibitor, RGS4 inh)
CCc1ccc(S(=O)(=O)/N=C2/C=C(Sc3ncn[nH]3)C(=O)c3ccccc32)cc1	TrxR1 substrate 7.9µM, rTrxR1 inhibitor inconclusive
COc1cc(O)c(C(C)=O)c(OC)c1	none (no result: USP2a block, Eya2 phos inh, GALK inhibitor)
Cc1ccccc1NC(=O)c1nc(S(=O)(=O)Cc2ccccc2F)ncc1Cl	rTrxR1 inhibitor 3.5µM (no result: USP2a block, Eya2 phos inh, GALK inhibitor, RGS4 inh)
S=C(Nc1cccnc1)Nc1cccc2cnccc12	RGS4 inh inconclusive
CSc1nc(N(C)CCO)c2sc3nc(-c4ccco4)c4c(c3c2n1)CCC4	rTrxR1 inhibitor 7.08µM, RGS4 inh inconclusive
N#Cc1ccc(/C=C2/C=Cc3ccccc32)cc1	none (no result: USP2a block, Eya2 phos inh, GALK inhibitor, RGS4 inh)
S=c1[nH]nc(-c2cc(-c3ccccn3)nc3ccccc23)o1	rTrxR1 inhibitor 56µM
COc1ccc(NC(C)=O)cc1S(=O)(=O)N1CCn2cccc2C1C (stereo not drawn)	rTrxR1 inhibitor 50.1µM (no result: GALK inhibitor)
Cc1cc(C)c(S(=O)(=O)/N=C2\C=C(NS(=O)(=O)c3ccccc3)C(=O)c3ccccc32)c(C)c1	none
COc1ccc(C2CC(c3cccs3)=NN2C(=O)CCl)cc1OC (stereo not drawn)	rTrxR1 inhibitor 7.9µM
O=C(OCc1ccc([N+](=O)[O-])cc1Cl)c1cnccn1	rTrxR1 inhibitor 22.4µM
CCNc1ccc2noc3c2c1C(=O)c1ccccc1-3	USP2a block inconclusive, Eya2 phos inh inconclusive
CNc1c(Br)cc(C=O)cc1Br	none (no result: USP2a block, Eya2 phos inh, GALK inhibitor, RGS4 inh)
